Source: PubChem
Rows were chosen to be rich in hits. Some 0.77% of all compounds tested hit in one or more screens of this group.
PKM2 act: qHTS Assay for Activators of Human Muscle isoform 2 Pyruvate Kinase; Pyruvate kinase PKM (Homo sapiens), P14618; purified PKM2, Kinase-Glo ATP luminescence, activation; response scale: 0% is enzyme alone, no compound; Potency, µM (series often up to 57.5 µM), for inactives: at the highest dose activation, most hits filed as activators; 260,000 tested, 0.34% active; note: potency is the fitted concentration of half-maximal effect; % is set by controls: 0 for no effect and ±100 for the full control effect; nearly all actives have a fitted effect of over 55% in size
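Kinase-Glo luminescence reports ATP generated from ADP (0.1 mM) and PEP (0.5 mM) by purified hPK-M2 after 1 h at room temperature, pH 7.2 imidazole buffer; intermediate enzyme activity allows detecting inhibitors and activators.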
GCN5L2 inh-1: qHTS Assay for Inhibitors of GCN5L2 | 390,000 tested, 0.21% active | Potency, µM (series often up to 58.9 µM), for the others: at the highest dose activity change, negative = inhibition, hits mostly inhibitors | GCN5L2 HAT assay, ThioGlo1 CoA-SH fluorescence | Histone acetyltransferase KAT2A (Homo sapiens), Q92830 | AID 504327, 2011; note: potency is the fitted concentration of half-maximal effect; % is set by controls: 0 for no effect and ±100 for the full control effect
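Enzyme at 20nM final was mixed with library compounds for 15 min at room temperature. Peptide H3(1-25) at 75uM, acetyl-CoA at 70uM and ThioGlo1 at 50uM were then added. Plates were read immediately and after 20 min (Ex340nm/Em540nm).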
Vif-A3G inh: qHTS for Inhibitors of Vif-A3G Interactions: qHTS | 410,000 tested, 0.076% active | HeLa A3G-eYFP + Vif (tagged APOBEC3G with the HIV-1 protein that degrades it), YFP fluorescence, overnight | Potency, µM (titrated, usually from 46.1 µM), for inactives: at the highest dose activity, negative = active, actives largely listed as inhibitors | DNA dC->dU-editing enzyme APOBEC-3G (Homo sapiens), Q9HC16; note: potency is the fitted concentration of half-maximal effect; % is set by controls: 0 for no effect and ±100 for the full control effect; nearly all actives have a fitted effect of over 60% in size
Target sequence (Q9HC16 whole entry, looked up): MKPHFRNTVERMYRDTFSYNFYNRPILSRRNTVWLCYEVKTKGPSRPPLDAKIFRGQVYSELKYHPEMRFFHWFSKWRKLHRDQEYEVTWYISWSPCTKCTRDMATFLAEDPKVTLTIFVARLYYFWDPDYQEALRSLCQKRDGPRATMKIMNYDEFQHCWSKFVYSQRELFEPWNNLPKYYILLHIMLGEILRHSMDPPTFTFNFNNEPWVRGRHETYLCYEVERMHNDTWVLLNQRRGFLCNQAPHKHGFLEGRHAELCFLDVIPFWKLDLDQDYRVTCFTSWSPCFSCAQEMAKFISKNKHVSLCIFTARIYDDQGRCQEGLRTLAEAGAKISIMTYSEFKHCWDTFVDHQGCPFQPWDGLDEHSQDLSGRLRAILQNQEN
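Read-out is eYFP fluorescence (Ex 488/Em 500-530) from Vif-expressing HeLa A3G-eYFP cells; more signal means A3G escaped Vif-mediated degradation. Cells plated overnight, compound pinned in, incubated overnight at 37 deg C.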
IL2 activator: qHTS of IL-2 Activators; IL-2 activation reporter assay, cell-based qHTS; stimulated with anti-CD3/CD4/CD28 beads; in transgenic mouse T cells; activation, % (series mostly up to about 46 µM); 360,000 tested, 0.065% active; in the data active = activation above about 50%; inconclusive = mostly about 30% to 49%; note: 0% is about no effect
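Screening format: compound pinned onto unstimulated transgenic mouse T cells, 60 min incubation, then anti-CD3/anti-CD4/anti-CD28 bead stimulation for 18 hours at 37 degrees C, followed by EGFP and DsRed detection.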
GoLoco inh red: qHTS Assay for Inhibitors of RGS12 GoLoco Motif Activity (Red Fluorophore); Guanine nucleotide-binding protein G(i) subunit alpha-1 (Homo sapiens), P63096; Gai1:RGS12 GoLoco peptide FP, rhodamine, 10 min; Potency, µM (top dose mostly 61.6 µM), without a hit: at the top dose activity, negative = inhibition, hits mostly inhibitors; 230,000 tested, 0.44% active; AID 880, 2007; active = well fitted inhibition curve with a large enough effect, not every such curve was filed as active; inactive = no such curve, though single readings can be large or run the other way; note: potency is the fitted concentration of half-maximal effect; % is set by controls: 0 for no effect and ±100 for the full control effect; nearly all actives have a fitted effect of over 30% in size
Target sequence (P63096 whole entry, looked up): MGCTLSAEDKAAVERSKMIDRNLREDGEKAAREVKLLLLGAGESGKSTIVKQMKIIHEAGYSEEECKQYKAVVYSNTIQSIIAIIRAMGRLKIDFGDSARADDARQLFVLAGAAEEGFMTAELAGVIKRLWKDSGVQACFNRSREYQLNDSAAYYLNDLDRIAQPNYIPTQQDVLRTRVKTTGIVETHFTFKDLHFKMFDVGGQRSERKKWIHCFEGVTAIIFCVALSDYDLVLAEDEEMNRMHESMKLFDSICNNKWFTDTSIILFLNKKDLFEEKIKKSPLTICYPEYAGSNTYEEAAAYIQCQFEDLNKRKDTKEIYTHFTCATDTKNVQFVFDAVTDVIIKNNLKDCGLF
Vif-A3F inh: qHTS for Inhibitors of Vif-A3F Interactions: qHTS; 390,000 tested, 0.2% active; HeLa A3F-eYFP + Vif (tagged APOBEC3F with the HIV-1 protein that degrades it), YFP fluorescence increase; Potency, µM (series often up to 46.1 µM), for inactives: top-dose activity, negative = active; note: potency is the fitted concentration of half-maximal effect; % of control where 0% means no effect; nearly all actives have a fitted effect of over 65% in size
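HeLa cells stably expressing Vif plus C-terminally eYFP-tagged A3F were seeded, incubated overnight at 37 deg C, dosed with compound, incubated overnight again at 37 deg C. Yellow fluorescence (Ex 488/Em 500-530) reported blocked Vif-mediated A3F-eYFP degradation.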
GCN5L2 inh-2: qHTS Assay for Inhibitors of GCN5L2: Hit confirmation. shares compounds with GCN5L2 inh-1. GCN5L2 HAT, ThioGlo1 CoA fluorescence, 20 min. Potency, µM, usual class: inhibitors. 140 tested, 70% active. AID 588347, 2011
Active calls of the source: *; ? = inconclusive; nt = no result shown; [ ] = dose if it differs, or a comment. Unless noted, calls come from the whole dose curve; as a rule, active = well fitted curve in the direction sought with a large enough effect; inconclusive = small, poorly fitted or top-dose-only effect, or another doubt; inactive = no such curve, though single readings can be large; an effect the other way counts as inactive or inconclusive.

SMILES	PKM2 act	GCN5L2 inh-1	Vif-A3G inh	IL2 activator	GoLoco inh red	Vif-A3F inh	GCN5L2 inh-2
CNc1ccc(Br)cc(C(=O)/C=C/c2cccc(Cl)c2Cl)c1=O	19%	-5%	?	15	90%	?	nt
COc1ccc(C(=O)N/N=C/c2ccc3cccc(OCc4ccccc4)c3n2)cc1	-2%	?	1%	-4	14%	2%	23*
Cc1ccc([C@H]2C(C(=O)O)=CC[C@@H](c3ccc(Cl)cc3)N2S(=O)(=O)c2ccc(C)cc2)cc1	nt	14µM*	-7%	0	nt	-21%	?
OCc1nn2c(c1Br)NC(c1ccccc1)CC2C(F)(F)F (centres undefined)	4%	-3%	0%	1	13%	-19%	nt
COc1cccc2c1NC(C(=O)O)C1CC=CC21 (centres undefined)	5%	11µM*	0%	2	19%	?	?
O=C(/C=C/c1ccco1)Nc1scc(-c2ccccc2)c1C(=O)O	-15%	?	-2%	0	-9%	1%	?
CCOc1ccc(CCNC(=O)COC(=O)CCC(=O)c2cccs2)cc1OCC	nt	-4%	1%	-2	nt	-19%	nt
CCn1c2ccccc2c2nc3cc(S(=O)(=O)N4CCOCC4)ccc3nc21	-1%	?	-1%	2	-40%	-12%	?
Cc1cccc(Nc2nnc(SCc3cn4ccsc4n3)s2)c1	8%	-1%	-11%	0	8%	0%	nt
Cc1ccc(S(=O)(=O)N2[C@@H](c3ccc(Br)cc3)C(C(=O)O)=CC[C@H]2c2ccc(Cl)c(Cl)c2)cc1	nt	28µM*	-3%	0	nt	1%	13*
O=[N+]([O-])C(=C1Nc2ccccc2N1)C(Cl)=C(Cl)Cl	-3%	35µM*	3%	-1	56%	-14%	23*
CC(=O)c1ccc(-c2nc3ccccc3n2C)o1	-37%	?	0%	1	18%	-8%	18*
COCCOC(=O)C(C#N)c1nc2ccccc2nc1N1CCN(Cc2ccccc2)CC1 (centres undefined)	12%	-10%	-9%	1	14%	-24%	nt
O=C(COC(=O)c1c2c(nc3ccccc13)/C(=C/c1ccco1)CC2)NC1CCCC1	11%	13µM*	-22%	-4	17%	?	7.3*
CC(=O)NC(=S)Nc1sc2c(c1C(N)=O)CCC(C)C2 (centres undefined)	0%	20µM*	6%	1	2%	-18%	32*
COc1cc(N=c2ssnc2Cl)cc(OC)c1OC	-31%	10µM*	0%	-3	-14%	-8%	3.6*
COc1ccc(C(=O)COc2ccccc2C#N)cc1	3%	-25%	-5%	-3	7%	15%	nt
COc1ccc(-c2cc(-c3nc4ccccn4c3NCc3ccccc3)ccc2OC)cc1	nt	-28%	-26%	0	nt	2%	nt
O=C(NC(=S)N1CCCCCC1)c1ccccc1	0%	1%	-2%	2	nt	-4%	nt
Cc1ccc(OCC(=O)Nc2ccc3c(c2)nc(CCN2CCOCC2)n3C)cc1	15%	-1%	-1%	-2	nt	-11%	nt
CSc1ccccc1C(=O)Nc1ncn[nH]1	0%[11.5 µM]	35µM*	-1%	0	nt	-19%	32*
O=S(=O)(NC1CCC(CNS(=O)(=O)c2c(F)cccc2F)CC1)c1ccc2c(c1)OCCO2 (centres undefined)	nt	-1%	nt	nt	nt	nt	nt
O=C(Nc1cccc(S(=O)(=O)NC2=NCCC2)c1)c1cc(-c2ccco2)nc2ccccc12	?	13µM*	5%	-2	36%	2%	?
CC(=O)Nc1ccc(N2C(=O)CC(N3CC(C)OC(C)C3)C2=O)cc1 (centres undefined)	-4%	-4%	-2%	0	-21%	-1%	nt
O=C(C1=NN(c2ccccc2)C2C(=O)N(c3ccccc3Cl)C(=O)C12)c1ccccc1 (centres undefined)	11%	?	1%	-4	8%	?	?
SMILES	PKM2 act	GCN5L2 inh-1	Vif-A3G inh	IL2 activator	GoLoco inh red	Vif-A3F inh	GCN5L2 inh-2
COc1ccc(NS(=O)(=O)c2cc(NC(=O)Cc3c(F)cccc3Cl)ccc2OC)cc1	nt	-6%	1%	-3	nt	9%	nt
O=C(O)c1cccc(N/N=C/C2=C(Cl)c3cc(Cl)ccc3SC2)c1	-1%	28µM*	-16%	0	3%	-13%	14*
Cc1cc(C(=O)OCC(=O)c2ccc(Cl)c([N+](=O)[O-])c2)c2cccc(C)c2n1	1%	-12%	2%	0	26%	2%	nt
O=c1cc(-c2ccccc2)oc2cc(O)c(O)c(O)c12	nt	-4%	1%	0	-4%	0%	nt
CN1C(=O)/C(=C\c2ccc(OC(=O)c3ccco3)cc2)SC1=S	-11%	-3%	-3%	8	nt	10%	nt
CN(C)c1ccc(NC(=O)c2cccc([N+](=O)[O-])c2)c2ccccc12	1%	-18%	0%	-3	nt	-13%	nt
Cc1ccc(-c2cn(-c3ccc(OC(F)F)cc3)c3[n+]2CCCCC3)cc1	0%	-1%	6%	1	11%	6%	nt
Nc1ccc(-c2nc3cc(N)ccc3n2CCO)cc1	14%	?	0%	0	-4%	12%	18*
CCOC(=O)c1sc(NC(=O)CSc2nnc(Cc3ccccc3)o2)c(C#N)c1C	-24%	?	-3%	1	12%	0%	10*
CNC(=O)C(=O)N1CCC2(CC1)OCCN2S(=O)(=O)c1ccc(C)cc1	nt	4%	0%	0	nt	-23%	nt
Nc1c(C(=O)N2CCCCC2)sc(=S)n1-c1ccccc1	5%	?	2%	1	-38%	-7%	?
CCOC(=O)Cc1csc(NC(=O)CSc2nnnn2-c2ccc(C)c(C)c2)n1	17%	?	0%	-2	6%	-13%	?
CN(c1ccccc1)c1ccc(/C=C(\CCC(=O)O)c2nc3ccccc3s2)cc1[N+](=O)[O-]	0%	?	2%	2	3%	-6%	20*
